Results published in PubChem BioAssay.

These molecules were tested on Wnt5a (protein binding on small-molecule microarray) (assay: Wnt5a binders on small-molecule microarray, primary screen, biophysical, 635/667 nm fluorescence (AID 1142;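 also: fluorescence read at 667 nm with signal to noise per printed feature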)). Conditions: 635 nm fluorescence, higher = more signal.
Molecule `COc1cc2c(cc1O)C(c1cccs1)N(Cc1cc3c(cc1Br)OCO3)CC2` (stereo not given) has a composite z-score of 0.594. For `CCCNC(=O)[C@@]1(Sc2ccc(C)cc2)CC(=O)N(C2Cc3ccccc3C2)[C@@H]1c1ccc(CO)cc1I`, the composite z-score was 0.196. Work on `CC(C)=C1C(=O)C(c2ccccc2)=C2CN3C(=O)N(CCc4ccccc4)C(=O)[C@]3(Cc3ccc(C(F)(F)F)cc3)[C@H]21` yielded a composite z-score of -0.199. `COc1cccc(C)c1NC(=O)O[C@H]1[C@H](OC(=O)Nc2ccccc2-c2ccccc2)[C@H](OC(=O)Nc2ccccc2-c2ccccc2)[C@@H](OC)O[C@@H]1CO` was tested, and the composite z-score was 0.63. For `COCCCNC(=O)[C@@]1(CCC(=O)OC(C)(C)C)N=C(c2ccc(OCCCO)cc2)O[C@H]1c1ccccc1N=[N+]=[N-]`, the composite z-score was 0.573. In the case of `COc1cc2c(cc1O)C(c1ccc(CN3CCCC3)cc1)N(Cc1cc3c(cc1Br)OCO3)CC2` (stereo not given), the composite z-score is reported as -0.116. For `CCCC[C@@H](O)C1=C(COC)C[C@H]2C(=O)N(C)C(=O)[C@H]2[C@H]1CO`, the composite z-score was 0.0849. Work on `COC(=O)C(CC#Cc1ccc2c(c1)[C@]1(C(=O)N2)[C@H](c2ccc(O)cc2)N2[C@H](c3ccccc3)[C@H](c3ccccc3)OC(=O)[C@H]2[C@@H]1C(=O)NC[C@H](O)c1ccccc1)C(=O)OC` yielded a composite z-score of 0.0209. `COC(=O)C1=CC(CCCO)=CC(c2ccc(CN3CCCC3)cc2)N(Cc2cccc(OC(F)(F)F)c2)C=C1C(=O)OC` (stereo not given) gave a composite z-score of -0.0146. `NC(=O)NCC#Cc1ccc2c(c1)[C@]1(C(=O)N2)[C@H](c2ccccc2OCCO)N2[C@H](c3ccccc3)[C@H](c3ccccc3)OC(=O)[C@H]2[C@@H]1C(=O)O` showed a composite z-score of -0.163.
